Measurements: PubChem BioAssay (NCATS)
Results filed as inconclusive are left out. Active and inactive are the calls of the source. The call rests on the fitted dose curve; in most records, active means well fitted inhibition curve with a large enough effect; inconclusive means small, poorly fitted or top-dose-only effect; inactive means flat fitted curve, though single readings scatter.

Experiments:
CRL-7250 = normal cell line; test: Cytotoxic Profiling of Annotated Libraries Using Quantitative High-Throughput Screening (AID 1296008); conditions: Five cell lines viability, CellTiter-Glo ATP luminescence, 48-72 h; max response: hits give low values; on max response: on the % scale 0 is the no-effect control and ±100 the full control effect
In short: (§1)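 Compounds were pin-transferred onto cells and incubated 48 or 72 hr at 37 degree Celsius, 95% humidity. CellTiter-Glo was added, plates sat 10 min at room temperature, then ATP-coupled luminescence was imaged as the viability read-out.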

HEK293 = test: as above; conditions: Five cell lines viability, CellTiter-Glo ATP luminescence, 48-72 h; max response: hits give low values
In short: as §1

HaCat [1] = test: as above; conditions: Five cell lines viability, CellTiter-Glo ATP luminescence, 48-72 h; max response: hits give low values
In short: as §1

KB-3-1 = test: as above; conditions: Five cell lines viability, CellTiter-Glo ATP luminescence, 48-72 h; max response: hits give low values
In short: as §1

NIH3T3 = test: as above; conditions: Five cell lines viability, CellTiter-Glo ATP luminescence, 48-72 h; max response: hits give low values
In short: as §1

HACAT [2] = test: qHTS assay to identify novel small-molecules to repurpose for Merkel cell carcinoma treatment (AID 1296009); conditions: MCC and control cell lines, CellTiter-Glo viability, 72 h; at 44.8 µM (top of the series) unless noted
In short: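 qHTS format: cells treated with library compounds in DMSO across 8 (NPC) or 11 (MIPE) concentrations. Readout after 72 hr at 37 degree celsius was CellTiter-Glo luminescence.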

Measured: max response
Further: nearly all actives have a fitted effect of over 60% in size.

O=C(O)c1cccc(CN2C(=O)/C(=C(\c3ccccc3)c3ccc(Cl)cc3)c3ccccc32)c1
inactive: CRL-7250 3.11% | HEK293 -10.4% | HaCat [1] | KB-3-1 5.03% | NIH3T3 -3.22% | HACAT [2]

Cc1[nH]c2ccccc2c1CC(=O)N[C@@H](Cc1ccccc1)C(=O)N(C)c1ccccc1
inactive: CRL-7250 -9.69% | HEK293 -12.5% | HaCat [1] | KB-3-1 | NIH3T3 -0.277% | HACAT [2]

Cc1cccc(-c2nn3c(c2-c2ccnc4ccc(C(N)=O)cc24)CCC3)n1
inactive: CRL-7250 1.85% | HEK293 3.73% | HaCat [1] | KB-3-1 | NIH3T3 -5.67% | HACAT [2]

COc1ccc(-n2c(SCC#N)nc3sc4c(c3c2=O)CCCC4)cc1
inactive: CRL-7250 1.37% | HEK293 3.85% | HaCat [1] | KB-3-1 9.32% | NIH3T3 4.07% | HACAT [2]

CCC1=C(C)C(=O)C(C)CC12C(=O)CCC2C(=O)O (centres undefined)
inactive: CRL-7250 -4.23% | HEK293 -5.13% | HaCat [1] | KB-3-1 0.468% | NIH3T3 | HACAT [2]

CC1(C)CCC2(C(=O)O)C(O)CC3(C)C(=CCC4C5(C)CCC(OC6OC(CO)C(O)C(O)C6OC6OC(CO)C(O)C(O)C6OC6OCC(O)(CO)C6O)C(C)(C)C5CCC43C)C2C1 (centres undefined)
inactive: CRL-7250 -4.69% | HEK293 -13.6% | HaCat [1] | KB-3-1 | NIH3T3 | HACAT [2] inactive [at 9.27 µM]

C=C1CCC(OC(C)=O)C2(C)CC3OC(=O)C(C)=C3CC12 (centres undefined)
inactive: CRL-7250 -0.951% | HEK293 -10.1% | HaCat [1] | KB-3-1 3.31% | NIH3T3 -1.87% | HACAT [2]

C[C@@H]1CC[C@]2(C(=O)O[C@@H]3O[C@H](CO[C@@H]4O[C@H](CO)[C@@H](O)[C@H](O)[C@H]4O)[C@@H](O)[C@H](O)[C@H]3O)CC[C@]3(C)C(=CCC4[C@@]5(C)CC[C@H](O)[C@](C)(C(=O)O)C5CC[C@]43C)[C@@H]2[C@]1(C)O (some centres undefined)
inactive: CRL-7250 | HEK293 3.94% | HaCat [1] | KB-3-1 2.71% | NIH3T3 -11.7% | HACAT [2] inactive [at 9.27 µM]

CC(O)C(O)/C=C/C=C/C(=O)O[C@@H]1C=C(C(=O)O)[C@](O)(CO)[C@@]2(C)CCCC(C)(C)[C@H]12 (some centres undefined)
inactive: CRL-7250 -15.6% | HEK293 -10.2% | HaCat [1] | KB-3-1 4.17% | NIH3T3 | HACAT [2] inactive [at 17.4 µM]

CC1CC(=O)[C@]2(O)C(C(=O)OCCc3ccc(O)cc3)=CO[C@@H](O[C@@H]3O[C@H](CO)[C@@H](O)[C@H](O)[C@H]3O)[C@H]12 (some centres undefined)
inactive: CRL-7250 -11.7% | HEK293 -6.36% | HaCat [1] | KB-3-1 | NIH3T3 -59.3% | HACAT [2] inactive [at 17.4 µM]

CCC(C)/C=C(C)/C=C/C1=CC2=C(Cl)C(=O)C(C)(OC(C)=O)C(=O)C2=CN1CCCCC(N)C(=O)O (centres undefined)
inactive: CRL-7250 -2.74% | HEK293 3.25% | HaCat [1] | KB-3-1 | NIH3T3 3.52% | HACAT [2] inactive [at 17.4 µM]

COc1cc(/C=C/C(=O)O)ccc1O[C@@H]1O[C@H](CO)[C@@H](O)[C@H](O)[C@H]1O[C@@H]1OC[C@](O)(CO)[C@H]1O
inactive: CRL-7250 | HEK293 -3.47% | HaCat [1] | KB-3-1 0.854% | NIH3T3 | HACAT [2] inactive [at 17.4 µM]

COC1OC(=O)C2=C1C1(C)CCCC(C)(C)C1CC2O (centres undefined)
inactive: CRL-7250 -6.21% | HEK293 1.96% | HaCat [1] | KB-3-1 | NIH3T3 | HACAT [2]

CC12CC34CC(O)C5C(CO)(CO)CC(=O)CC5(C)C3CC1C2C4 (centres undefined)
inactive: CRL-7250 -4.91% | HEK293 -0.711% | HaCat [1] | KB-3-1 0.93% | NIH3T3 2.14% | HACAT [2]

COC(=O)C(CC1(OC(=O)C(C)C)c2ccccc2N2C(=O)C(C)(C)N(O)C21)n1cnc2ccccc2c1=O (centres undefined)
inactive: CRL-7250 -11.1% | HEK293 -9.23% | HaCat [1] | KB-3-1 5.72% | NIH3T3 -14.6% | HACAT [2] inactive [at 17.4 µM]

C[C@@H]1CC2OC(=O)C3=C2C(CCC3O)[C@@]12C[C@@H](c1ccoc1)OC2=O (some centres undefined)
inactive: CRL-7250 -0.741% | HEK293 2.79% | HaCat [1] | KB-3-1 | NIH3T3 | HACAT [2]

CCC(C)/C=C(C)/C=C/C1=CC2=C(Cl)C(=O)C(C)(O)C(=O)C2(O)C(OC)O1 (centres undefined)
inactive: CRL-7250 -11.8% | HEK293 -3.29% | HaCat [1] | KB-3-1 | NIH3T3 | HACAT [2] inactive [at 17.4 µM]

CNc1nc(C)nc(N[C@H]2CCC[C@@H](C(=O)NCc3ccc(C#N)cc3C(F)(F)F)C2)n1
inactive: CRL-7250 | HEK293 -15.3% | HaCat [1] | KB-3-1 -5.41% | NIH3T3 | HACAT [2]

COc1ccc(C2COc3cc(O)ccc3C2)c(O)c1OC (centres undefined)
inactive: CRL-7250 | HEK293 -9.14% | HaCat [1] | KB-3-1 1.88% | NIH3T3 -7.34% | HACAT [2]

NC(=O)c1ccc(F)c2c1C[C@@H](N(C1CCC1)C1CCC1)CO2
inactive: CRL-7250 | HEK293 -5.17% | HaCat [1] | KB-3-1 4.79% | NIH3T3 3.88% | HACAT [2]

OC[C@@]1(O)CO[C@H](OC[C@H]2O[C@@H](OC(CCCCc3ccc(O)cc3)CCc3ccc(O)cc3)[C@H](O[C@H]3OC[C@](O)(CO)[C@H]3O)[C@@H](O)[C@@H]2O)[C@@H]1O (some centres undefined)
inactive: CRL-7250 -11.2% | HEK293 -13.7% | HaCat [1] | KB-3-1 2.31% | NIH3T3 | HACAT [2] inactive [at 17.4 µM]

CC1(C)OC(=O)C=C[C@@]2(C)C1CC(=O)[C@]1(C)C2CC[C@@]2(C)[C@H](c3ccoc3)OC(=O)[C@H]3O[C@]321 (some centres undefined)
inactive: CRL-7250 -0.596% | HEK293 -1.27% | HaCat [1] | KB-3-1 | NIH3T3 -2.44% | HACAT [2] inactive [at 17.4 µM]

COc1cc(O)c(C(=O)O)c(CCc2ccccc2)c1
inactive: CRL-7250 -1.14% | HEK293 -6.57% | HaCat [1] | KB-3-1 9.04% | NIH3T3 -0.163% | HACAT [2]

C=C1CCC[C@]2(C)CC[C@@](O)(C(=C)C(=O)O)C[C@@H]12
inactive: CRL-7250 -0.228% | HEK293 -21.6% | HaCat [1] | KB-3-1 -4.38% | NIH3T3 -3.81% | HACAT [2]

CC(C)c1ccc2c(c1)CCC1[C@](C)(C(=O)O)CCC[C@]21C (some centres undefined)
inactive: CRL-7250 | HEK293 2.37% | HaCat [1] | KB-3-1 -0.955% | NIH3T3 | HACAT [2]

C[C@@H](CC[C@@H]1[C@@]2(C)CCCC(C)(C)C2CC[C@@]1(C)O)CC(=O)O (some centres undefined)
inactive: CRL-7250 | HEK293 -2.2% | HaCat [1] | KB-3-1 | NIH3T3 0.858% | HACAT [2]

C/C(=C\CCC1(C)C2CC3C(C2)C31C)C(=O)O (centres undefined)
inactive: CRL-7250 | HEK293 -2.35% | HaCat [1] | KB-3-1 | NIH3T3 | HACAT [2]

COC(=O)C(CC1(O)c2ccccc2N2C(=O)C(CC(C)C)NC21)n1cnc2ccccc2c1=O (centres undefined)
inactive: CRL-7250 | HEK293 -5.33% | HaCat [1] | KB-3-1 | NIH3T3 | HACAT [2] inactive [at 17.4 µM]

CC1(C)CC[C@]2(C(=O)O[C@@H]3O[C@H](CO)[C@@H](O)[C@H](O)[C@H]3O)CC[C@]3(C)C(=CCC4[C@@]5(C)CC[C@H](O[C@@H]6O[C@H](C(=O)O)[C@@H](O[C@@H]7O[C@H](CO)[C@@H](O)[C@H](O)[C@H]7O)[C@H](O)[C@H]6O[C@@H]6O[C@H](CO)[C@@H](O)[C@H](O)[C@H]6O)C(C)(C)C5CC[C@]43C)C2C1 (some centres undefined)
inactive: CRL-7250 -7.32% | HEK293 -5.89% | HaCat [1] | KB-3-1 9.55% | NIH3T3 | HACAT [2] inactive [at 9.27 µM]

COc1cc(C2Oc3c(OC)cc(CCCO)cc3C2CO)ccc1O (centres undefined)
inactive: CRL-7250 | HEK293 3.43% | HaCat [1] | KB-3-1 | NIH3T3 -0.27% | HACAT [2]

C[C@@H]1O[C@@H](O[C@H]2[C@@H]3C=CO[C@@H](O[C@@H]4O[C@H](CO)[C@@H](O)[C@H](O)[C@H]4O)[C@@H]3[C@@]3(CO)O[C@@H]23)[C@H](O)[C@H](O)[C@H]1OC(=O)/C=C/c1ccc(O)cc1
inactive: CRL-7250 -9.97% | HEK293 1.82% | HaCat [1] | KB-3-1 -5.93% | NIH3T3 -3.44% | HACAT [2] inactive [at 17.4 µM]

CN1CCCC1Cc1c[nH]c2ccc(CCS(=O)(=O)c3ccccc3)cc12 (centres undefined)
inactive: CRL-7250 | HEK293 -7.1% | HaCat [1] | KB-3-1 7.71% | NIH3T3 | HACAT [2]

N#Cc1cccc(-c2c[nH]c3ncnc(N4CCOCC4)c23)c1
inactive: CRL-7250 | HEK293 -6.95% | HaCat [1] | KB-3-1 -3.64% | NIH3T3 | HACAT [2]

Cc1noc2c1-c1ccccc1C(c1ccc(Cl)cc1)=N[C@H]2CC(N)=O
inactive: CRL-7250 1.75% | HEK293 -4.39% | HaCat [1] | KB-3-1 | NIH3T3 -0.413% | HACAT [2]
